Measurements published in PubChem BioAssay AID504766 (The Scripps Research Institute Molecular Screening Center, 2011).
The whole screen tested about 340,000 compounds, of which about 3,400 (1%) were called active. For the sample, actives were picked, then their nearest neighbours and some compounds at random. Unmarked numbers belong to inactive results.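 Rule for the calls: active = inhibition above the mean over all tested compounds plus 3 SD (cut at about 4.2% in these data); inactive = the rest.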

What follows are compounds tested against Nuclear receptor subfamily 0 group B member 1 (Homo sapiens) (UniProt P51843) (assay: relief of DAX1 transcriptional repression – cell-based, HEK293, Gal4-DAX1, luciferase luminescence, primary screen (AID 504766;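 note: 0% = DAX1-transfected cells with DMSO and 100% = empty-vector control cells with DMSO; inhibition shows as a rise in luminescence from relieved DAX1 repression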)). Settings: HEK293 Gal4-DAX1 luciferase reporter, at 6.75 µM, active compounds read high.
Nuclear receptor subfamily 0 group B member 1 (Homo sapiens), sequence (P51843 207-470 limits assumed): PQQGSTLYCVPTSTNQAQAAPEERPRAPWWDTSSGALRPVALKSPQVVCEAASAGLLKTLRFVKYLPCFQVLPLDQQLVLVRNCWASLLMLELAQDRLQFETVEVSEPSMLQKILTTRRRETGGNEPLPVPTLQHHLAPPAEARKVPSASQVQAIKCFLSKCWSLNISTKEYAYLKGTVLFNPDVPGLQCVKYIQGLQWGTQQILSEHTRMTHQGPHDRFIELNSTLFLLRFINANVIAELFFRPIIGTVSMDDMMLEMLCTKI

| Compound | inhibition |
| --- | --- |
| CCCCOC(=O)Nc1nnc(CC(=O)NCc2ccccc2)s1 | -0.2% |
| C[C@H]1CN([C@@H](C)CO)C(=O)CCCn2nncc2CO[C@@H]1CN(C)Cc1ccc(Oc2ccccc2)cc1 | -1.44% |
| COc1ccccc1C(=O)NC(=S)Nc1ccc(N2CCOCC2)cc1 | 0.43% |
| CC1CCCCC12NC(=O)N(CC(=O)N1CCN(c3ccccc3)CC1)C2=O (stereo not drawn) | 1.67% |
| Cc1cccnc1CC(C)NC(=O)c1cc(COc2cncc(Cl)c2)on1 (stereo not drawn) | 0.03% |
| CC(=O)NC(Cc1c[nH]c2ccccc12)C(=O)NCCc1ccccc1 (stereo not drawn) | 3.45% |
| CCN(CC)CCN(C(=O)c1ccc2c(c1)CCCC2)c1nc2c(OC)cccc2s1 | -0.58% |
| CN1CCN(C(=O)CCc2nc(-c3ccc(Cl)cc3)no2)CC1 | 5.55% (active) |
| C[C@@H]1CN([C@@H](C)CO)C(=O)c2cc(NS(C)(=O)=O)ccc2O[C@@H](C)CCCCO[C@H]1CN(C)C(=O)Nc1ccc2c(c1)OCO2 | 0.65% |
| COc1ccc(OC)c(/C=C/C(=O)c2ccc3c(c2)OCO3)c1 | 5.49% (active) |
| Cc1ccc(S(=O)(=O)/N=C2\C=C(NS(=O)(=O)c3ccc(C)cc3)C(=O)c3ccccc32)cc1 | -1.06% |
| CC(=O)c1ccc(Oc2cc(C)nc(-n3nc(C)cc3C)n2)cc1 | 0.1% |
| Cc1cccc(NC(=O)CN2C(=O)CNC2=O)c1 | 1.34% |
| CC(C)(C)NC(=O)NCc1ccco1 | 4.44% (active) |
| COCOCCn1cc(CN2CCS(=O)(=O)N(Cc3ccc(-c4ccccc4)cc3)C(CC(C)C)C2=O)nn1 (stereo not drawn) | -1.62% |
| COc1ccc(C(CNC(=O)CSc2ccccc2)N2CCOCC2)cc1 (stereo not drawn) | 1.43% |
| Cc1cccc(S(=O)(=O)N(C)C[C@H]2OCc3cnnn3CCCC(=O)N([C@@H](C)CO)C[C@H]2C)c1 | 2.68% |
| C[C@H]1CN([C@@H](C)CO)C(=O)c2cc(-c3cccc(F)c3)cnc2O[C@@H]1CN(C)S(C)(=O)=O | 3.06% |
| O=C(NC1CCCCCCC1)c1cccs1 | 0.85% |
| CCN(CC)CCNc1ccc(Cl)cc1[N+](=O)[O-] | 0.15% |
| CCOC(=O)N1CCN(C(=O)c2cc3c(-c4ccc(Cl)cc4)nn(C)c3s2)CC1 | 4.96% (active) |
| O=C(COc1ccc(Br)cc1)OCC(=O)c1ccc[nH]1 | -1.15% |
| Cc1ccc(OCc2nc3ccccc3n2C)cc1 | 4.76% (active) |
| Cn1ncc([N+](=O)[O-])c1C(=O)Nc1cc(Cl)ccc1Cl | 1.05% |
| CCn1c(COc2ccccc2)nnc1SCC(=O)Nc1ccc2c(c1)OCCO2 | -0.24% |
| CCn1c(CNS(=O)(=O)c2ccc(Cl)cc2)n[nH]c1=S | 0.01% |
| COc1ccc(N2C(=O)c3ccccc3NC2c2ccc(OC)c(CN3CCOCC3)c2)cc1 (stereo not drawn) | 3.5% |

| Compound | inhibition |
| --- | --- |
| O=C(OCC(=O)N1CCCCCC1)c1cccc(Cl)c1Cl | 3.82% |
| CN(C)C(CNC(=O)c1cc(Br)c(Br)s1)c1ccco1 (stereo not drawn) | -0.16% |
| Cc1cnc(C(=O)OCC(=O)NCCCc2ccccc2)cn1 | 8.25% (active) |
| CN(C)/C=C(/C(=O)c1ccc(Cl)c(Cl)c1)c1nnnn1-c1ccccc1 | 8.45% (active) |
| Oc1ccccc1-c1cc(-c2ccc(Cl)cc2)n[nH]1 | 3.28% |
| O=C1[C@H]2[C@@H](c3ccc(C(F)(F)F)cc3)N[C@]3(CCCN(Cc4ccc(Br)cc4)C3=O)[C@H]2C(=O)N1Cc1ccccc1 | -0.81% |
| O=C(Nc1ccc(Cl)cn1)c1ccccc1-c1ccccc1 | 1.12% |
| CC(=O)c1ccc(S(=O)(=O)NCc2nnnn2-c2ccccc2)cc1 | 0.03% |
| C[C@H]1Cn2cnc(C(=O)N[C@@H](Cc3c[nH]c4ccccc34)C(=O)OC(C)(C)C)c2C(=O)N1 | 0.77% |
| Cc1cc(C)n(-c2ccc3nncn3n2)n1 | 0.66% |
| C[C@H]1CN([C@@H](C)CO)C(=O)CCCn2cc(nn2)CO[C@@H]1CN(C)S(=O)(=O)c1ccc(-c2ccccc2)cc1 | 0% |
| CCc1ccccc1NC(=O)CN1CCN(C(=O)c2cc(C3CC3)nn2-c2ccccc2)CC1 | -0.77% |
| COc1ccc(CN2C(=O)C(CC(=O)NCCN3CCOCC3)CC(C(=O)N(C(C)C)C(C)C)=C2C)cc1 (stereo not drawn) | -0.44% |
| CCCNC(=O)C1CC(=O)N(c2ccc(OCc3ccccc3)cc2)C1 (stereo not drawn) | 2.8% |
| CC(OC(=O)c1cccc(S(=O)(=O)N2CCOCC2)c1)C(=O)NCC1CCCCC1 (stereo not drawn) | 0.27% |
| O=C(Nc1ncccc1O)c1ccc(S(=O)(=O)N2CCCC2)cc1 | 2.95% |
| Cc1ccccc1C#CC1=CC(=O)CC(C)(C)C1 | -0.14% |
| CC1C(=O)N(Cc2cn(CC3CCCCC3)nn2)CCS(=O)(=O)N1Cc1ccc(-c2cccc(N(C)C)c2)cc1 (stereo not drawn) | 0.14% |
| NC(=O)CSc1nnc(-c2cccc(S(=O)(=O)N3CCOCC3)c2)o1 | 0.86% |
| CC(=NNC(N)=O)C1CC2CCC1CC2 (stereo not drawn) | 0.34% |
| Cc1nn(C)c(C(=O)NNC(=S)NC2CCCCC2)c1Cl | -0.26% |
| COc1ccc(-c2cnc3c(c2)C(=O)N([C@H](C)CO)C[C@@H](C)[C@H](CN(C)Cc2ccccc2)O3)cc1 | 1.69% |
| Cc1cccc(C)c1OCC(=O)NC(Cc1c[nH]c2ccccc12)C(=O)O (stereo not drawn) | 0.88% |
| CCOC(=O)C(C(=O)c1ccccc1)C(c1ccccc1)c1nccc2ccccc12 (stereo not drawn) | -0.83% |
| O=C(Nc1ccccc1F)c1ccc2c(c1)OCO2 | 4.59% (active) |
| CC(=O)N1C(=O)C2(Nc3ccccc3N2)c2ccccc21 | 0.59% |
